What all share (format): functional
Assay [1] concerns the target Solute carrier family 2, facilitated glucose transporter member 1 (Homo sapiens) (UniProt P11166). The experiment in a line: ST_JUDE_LEISH: Cytotoxicity at 2uM final concentration against transgenic Leishmania Mexicana promastigotes LmGLUT1 that are glucose transport deficient and complemented with the human glucose transporter GLUT1. Activity is measured by DNA content using SYBR green in vitro.

In assay [2] the target is Hexose transporter 1 (Plasmodium falciparum) (UniProt O97467). Description: ST_JUDE_LEISH: Cytotoxicity at 2uM final concentration against transgenic Leishmania Mexicana promastigotes LmPfHT that are glucose transport deficient and complemented with the Plasmodium falciparum hexose transporter. Activity is measured by DNA content using SYBR green in vitro.
In assay [3] the target is Glucose transporter (Leishmania mexicana) (UniProt O61059). The experiment in a line: ST_JUDE_LEISH: Cytotoxicity at 2uM final concentration against transgenic Leishmania Mexicana promastigotes LmGT2 that are glucose transport deficient and complemented with the L. Mexicana glucose transporter 2. Activity is measured by DNA content using SYBR green in vitro.

Chain of Solute carrier family 2, facilitated glucose transporter member 1 (Homo sapiens) (P11166 whole entry): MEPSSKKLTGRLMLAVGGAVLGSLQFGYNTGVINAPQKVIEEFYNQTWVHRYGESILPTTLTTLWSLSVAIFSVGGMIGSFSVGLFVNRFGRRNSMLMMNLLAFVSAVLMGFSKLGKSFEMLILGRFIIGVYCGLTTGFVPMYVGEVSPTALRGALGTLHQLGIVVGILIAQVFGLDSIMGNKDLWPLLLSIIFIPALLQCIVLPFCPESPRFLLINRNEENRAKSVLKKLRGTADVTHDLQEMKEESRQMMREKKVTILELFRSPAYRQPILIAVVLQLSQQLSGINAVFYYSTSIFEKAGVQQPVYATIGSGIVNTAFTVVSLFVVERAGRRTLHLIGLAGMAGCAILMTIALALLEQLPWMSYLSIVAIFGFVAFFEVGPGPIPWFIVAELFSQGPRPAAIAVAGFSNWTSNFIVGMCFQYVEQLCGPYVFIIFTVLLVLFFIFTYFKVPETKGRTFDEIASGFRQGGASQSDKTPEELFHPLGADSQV

Broadly, the inhibition is the drop in the measured response relative to a control, in per cent. Turning to `COc1cccc(-c2cccc(CNC3CCN(CC4Cn5c(=O)ccc6ccc(F)c4c65)CC3)c2)c1` (configuration not stated), the figures for the inhibition in assay [1], in assay [2] and in assay [3] were 6.16%, 2.1% and 1.71%, respectively.

On to `COc1cc(C(=O)NCCCN2CCN(c3cc(Cl)ccc3OC)CC2)ccc1-c1nc2cc(Cl)c(Cl)cc2[nH]1`, for which the inhibition in assay [1] amounted to 6.79%; in assay [2], 6.15%; in assay [3], 5.03%.

With `COc1cc2nc(SCC(C)C)n(CCCn3ccnc3)c(=N)c2cc1OC`, the inhibition stood at 3.51% in assay [1], 6.49% in assay [2] and 3.6% in assay [3].

As to `O=C1NC(c2ccc(N3CCCCCC3)cc2)Nc2ccccc21` (configuration not stated), the inhibition was determined as 6.32% in assay [1], 4.82% in assay [2] and 2.21% in assay [3].

`COc1ccccc1CNC(=O)c1nn(-c2ccc(Cl)cc2)c(=O)c2ccccc12`: the inhibition was 4.66% in assay [1], 4.83% in assay [2] and 3.54% in assay [3].

Regarding `CS(=O)(=O)c1ccc(CCNCc2ccc(-c3cccc(-c4nc5ccccc5[nH]4)c3)cc2)cc1`, the figures for the inhibition in assay [1], in assay [2] and in assay [3] were 1.41%, 0.65% and -0.73%, respectively.

As to `CC(Cc1ccc(OCCCCOc2ccccc2)cc1)NCCc1ccc(Oc2ccccc2)cc1` (configuration not stated), the inhibition in assay [1] was determined as 87.5%; in assay [2], 84.7%; in assay [3], 78.2%.

For `Cc1cc(-c2ccc3c(c2)CCN(CCC2CCC(NC(=O)/C=C/c4ccc(F)cc4)CC2)CC3)on1` (configuration not stated), the inhibition in assay [1] turned out to be 4.44%; in assay [2], 2.66%; in assay [3] it was 4.41%.

Consider `COc1ccc(OCC(=O)Nc2cc(-c3nc4ccccc4[nH]3)ccc2Cl)cc1`, for which the inhibition in assay [1] worked out at 6.17%; in assay [2] it was 6.14%; in assay [3], 3.14%.

As for `c1ccc(CNc2nc(NCCc3c[nH]cn3)nc(N3CCCC4CCCCC43)n2)cc1` (configuration not stated), the inhibition in assay [1] is -1.84%; in assay [2] it was -0.22%; in assay [3], -1.46%.

Turning to `COC(=O)c1ccc(N2CCN(CCCCNC(=O)c3ccc(NC(=O)c4ccc(Cl)cc4)cc3)CC2)c(OC)c1`, the figures for the inhibition in assay [1], in assay [2] and in assay [3] were 0.45%, 1.46% and 1.51%, respectively.

As to `COc1ccc(-c2ccc(NC(=O)c3ccc(Cl)cc3)cc2)cc1CN1CCC(O)CC1`, the inhibition was 3.31% in assay [1], 2.62% in assay [2] and 2.54% in assay [3].

Take `Cc1cccc2nc(-c3ccc(-c4ccc(CN5CCN(c6cnccn6)CC5)cc4)s3)[nH]c12`: the inhibition in assay [1] is 11.9%; in assay [2], 9.41%; in assay [3], 9.78%.

In the case of `CCCC(C)c1ccc(N2C(N)=NC(N)=NC2(C)C)cc1` (configuration not stated), the values for the inhibition in assay [1], in assay [2] and in assay [3] were 2.85%, 2.75% and 0%, respectively.

With `CN(C)c1ccc(C(c2ccc(N(C)C)cc2)c2cc([N+](=O)[O-])ccc2Cl)cc1`, the results for the inhibition in assay [1], in assay [2] and in assay [3] were 0.57%, 0.82% and -3.09%, respectively.

Consider `CS(=O)(=O)N(c1cccc(F)c1)c1cc(C(=O)N[C@@H](Cc2ccccc2)[C@H](O)CNCc2cccc(C(F)(F)F)c2)cc(N2CCCC2=O)c1`, for which the figures for the inhibition in assay [1], in assay [2] and in assay [3] were -2.34%, -1.22% and -0.57%, respectively.

Take `CC(C)CNCc1cccc(-c2cccc(CN(CCN(C)C)C(=O)NCCc3ccccc3)c2)c1`: the values for the inhibition in assay [1], in assay [2] and in assay [3] were -1.09%, -0.75% and -4.18%, respectively.

Consider `CC1CCCCN1CCCNC(=O)c1cccc(-c2cc3cc(Cl)c(Cl)cc3[nH]2)c1` (configuration not stated), for which the results for the inhibition in assay [1], in assay [2] and in assay [3] were 3.16%, 3.02% and 4.99%, respectively.

As to `Cc1cnc(NC(=O)c2cn(-c3ccccc3)nc2-c2cccs2)s1`, the inhibition was found to be 14.6% in assay [1], 13.2% in assay [2] and 13.9% in assay [3].

Turning to `CC(C)(C)c1ccc(CN(C[C@@H](O)CNS(=O)(=O)c2cc(Cl)cc(Cl)c2)C(C)(C)C)cc1`, the inhibition is 0.82% in assay [1], 0.36% in assay [2] and -0.02% in assay [3].

As for `Nc1nc(N)c2c(Oc3cccc(Cl)c3)cccc2n1`, the inhibition was 1.52% in assay [1], 1.79% in assay [2] and -1.1% in assay [3].

`OCC(c1ccccc1)n1c(COc2ccc(Cl)cc2)nc2c(OCCCN3CCCCC3)cccc21` (configuration not stated): the inhibition in assay [1] worked out at 12.9%; in assay [2], 9.11%; in assay [3], 6.47%.

`O=[N+]([O-])c1ccc2nc(Nc3ccc(Cl)c(Cl)c3)c(Nc3ccc(Cl)c(Cl)c3)nc2c1`: the inhibition in assay [1] stood at 0.54%; in assay [2], 1.45%; in assay [3] it was 1.69%.

For `CCN(CC)CCN(Cc1ccc(-c2ccc(C(F)(F)F)cc2)cc1)C(=O)Cn1c(CCc2ccc(F)cc2)nc(=O)c2ccccc21`, the results for the inhibition in assay [1], in assay [2] and in assay [3] were 2.98%, 2.96% and 3.33%, respectively.

As to `CCNc1cc(C(=O)N[C@@H](Cc2ccccc2Cl)[C@H](O)CNC(C)CCCC(C)C)cc(N2CCCCS2(=O)=O)c1` (some centres not stated), the inhibition in assay [1] is -2.6%; in assay [2], 0.93%; in assay [3] it was -2.24%.

On to `COc1ccc(NC(=O)[C@H](Cc2ccccc2)Nc2cc(C)nc(NCCc3ccccn3)n2)cc1`, for which the results for the inhibition in assay [1], in assay [2] and in assay [3] were 4.73%, 5.3% and -0.86%, respectively.

In the case of `COc1cccc(NC(=O)c2ccc(NCCCN3CCC(C)CC3)c([N+](=O)[O-])c2)c1`, the inhibition in assay [1] turned out to be 76.1%; in assay [2], 41.7%; in assay [3] it was 12.8%.

`CC1CN(c2ccc3occ(C(=O)Nc4ccc(-c5ccncc5)c(Cl)c4)c3c2)CC(C)N1C` (configuration not stated): the inhibition in assay [1] was 5.54%; in assay [2], 3.33%; in assay [3], 1.93%.

On to `CCOc1cccc(C(=O)Nc2cccc(CN3CCCN(Cc4cccc(O)c4)CC3)c2)c1`, for which the values for the inhibition in assay [1], in assay [2] and in assay [3] were 4.67%, 5.58% and 3.26%, respectively.

`CCOC(=O)c1cccc(NC(=O)Nc2cc(C)nc3ccccc23)c1`: the inhibition was 9.1% in assay [1], 6.21% in assay [2] and 5.11% in assay [3].

With `COc1cccc(CNC(=O)NC2CCN(c3ccnc(Nc4cc(OC)c(OC)c(OC)c4)n3)C2)c1` (configuration not stated), the inhibition in assay [1] turned out to be 2.39%; in assay [2] it was 1.6%; in assay [3] it was 2.88%.

In the case of `COc1ccc2nc(C)cc(N/N=C/c3cccc([N+](=O)[O-])c3)c2c1`, the inhibition was 8.97% in assay [1], 7.38% in assay [2] and 7.7% in assay [3].

For the molecule `CN1CCN(c2ccc(Nc3ncc([N+](=O)[O-])c(Nc4ccccc4O)n3)cc2)CC1`, the inhibition in assay [1] amounted to 2.1%; in assay [2], 3.83%; in assay [3], 1.84%.

`O=C(O)C1Cc2c([nH]c3ccccc23)C(c2ccc(Cl)cc2Cl)N1` (configuration not stated): the results for the inhibition in assay [1], in assay [2] and in assay [3] were 3.99%, 2.22% and 4.37%, respectively.

These data come from ChEMBL document CHEMBL3433997, “St. Jude Leishmania screening dataset” (2016).
